Among all 320,000 compounds or so, about 22,000 (6.9%) were called active. Where a call stands in place of a potency, no number is given. Not shown: some 27% with an inconclusive outcome. This is one part of a sample in which actives are shown more often than they occur. Values without a mark were called inactive. Calls follow the shape of the dose curve; as a rule, active = well fitted inhibition curve with a large enough effect; inconclusive = small, poorly fitted or top-dose-only effect, or another doubt; inactive = no such curve, though single readings can be large or run the other way.

This is an account of results in PubChem BioAssay AID504834 (National Center for Advancing Translational Sciences (NCATS), 2011).
Potency is read from the fitted curve at half-maximal effect.

A short description of this experiment: Primary qHTS for delayed death inhibitors of the malarial parasite plastid, 96 hour incubation. To be noted: P. falciparum luciferase reporter growth; series mostly up to 28.7 µM. An outline of the steps: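 Parasite growth measured via integrated firefly luciferase reporter in P. falciparum. Infected erythrocytes at 2% hematocrit, 0.05% parasitemia final were treated 96 hours at 37 C under 5% CO2, and luminescence was read.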
A general note: qHTS replaces the single test concentration by a dilution series.
Turning to `O=C(O)c1cccc(N=NN2CCCCCC2)c1`, the Potency entry is “inactive”.
Regarding `COc1ccccc1C(=O)NC(CCSC)C(=O)NNC(=O)c1csc(N2CCOCC2)n1` (stereo not given), the Potency result is “inactive”.
Turning to `COCCCNc1nc2ccccc2nc1NS(=O)(=O)c1ccc(F)cc1`, the Potency entry was “inactive”.
Consider `COc1ccc(/C=C/C(=O)c2ccc(OC)cc2O)cc1`, for which the Potency result is “inactive”.
Regarding `O=C(Nc1cccc(NC(=O)c2cccc(F)c2)c1)c1ccccc1`, the Potency result was “inactive”.
Regarding `COCCCNC(=O)Cn1c(=O)n(Cc2ccccc2Cl)c(=O)c2cc(OC)c(OC)cc21`, the Potency result is “inactive”.
The same measure, in the same setting: in the case of `Cc1cc(=O)[nH]c(SCC(=O)Nc2ccc(Br)cc2)n1` it was “inactive”; in that of `Cc1ccc(S(=O)(=O)N(C)c2nc3ccccc3n3c(C(C)C)nnc23)cc1`, 11.7 µM (active); in that of `O=C(c1ccc2c(c1)OCO2)N1CCOCC1`, “inactive”.
For the compound `CSc1ccccc1NC(=O)C(C)N1C(=O)c2ccccc2S1(=O)=O` (stereo not given), the Potency result is “inactive”.
Consider `O=C(Nc1ccccc1F)C1C2C=CC3(O2)C1C(=O)N(c1cccnc1)C3C(=O)NC1CCCCC1` (stereo not given), for which the Potency was 13.1 µM (active).
On to `Cc1cccn2c(=O)c(/C=C(\C#N)C(N)=O)c(N3CCCCCC3)nc12`, for which the Potency result is “inactive”.
Same read-out and setting: in the case of `Nc1nonc1-n1nnc(C(=O)N/N=C\c2ccncc2)c1CN1CCCCC1` it was “inactive”.
Still for that read-out and setting: the figure for `CCc1c(C)nc2cc(-c3cccs3)[nH]n2c1=O` is 2.08 µM (active); for `Cc1ccc(NC(=O)Nc2cc(-c3ccccc3)nn2C)cc1Cl` it is “inactive”; for `COc1cc2nc(Cl)nc(NCCO)c2cc1OC` it is “inactive”.
With `CCC(=O)Nc1nnc(S(=O)(=O)N2CCCc3ccccc32)s1`, the Potency entry was “inactive”.
Consider `O=C(CCc1nnc2ccc(NCc3ccco3)nn12)Nc1cc(F)ccc1F`, for which the Potency result is “inactive”.
On the same count and under the same terms, the figure for `Cc1nc2ccccc2n1CC(=O)N/N=C/c1cccs1` is 2.33 µM (active).
Take `O=C(Oc1ccc(F)cc1)N1CCOCC1`: the Potency entry is “inactive”.
Same read-out and setting: in the case of `COc1ccc(C(=O)NC2CCN(C(=S)NCCc3ccccc3)CC2)cc1` it was “inactive”; in that of `Cc1ccc(CNC(=O)CC(NC(=O)c2ccccc2)c2ccccc2)cc1` (stereo not given), “inactive”; in that of `NC(=O)COC(=O)/C=C/c1ccc2ccccc2n1`, “inactive”.
Turning to `Cc1c(Cl)c([N+](=O)[O-])nn1Cc1ccc(C(=O)N/N=C\c2cc(Cl)ccc2O)o1`, the Potency is 3.7 µM (active).
Take `COC(=O)COc1ccc(S(=O)(=O)N2CCOCC2)cc1`: the Potency result is “inactive”.
For `O=C1C=C(c2cccc(Cl)c2O)C[C@@H](c2ccc(F)cc2)C1`, the Potency is 4.65 µM (active).
With `CCCC(=O)Nc1ccc2c(c1)nc(CCNC(=O)c1ccco1)n2C`, the Potency result was “inactive”.
On the same count and under the same terms, in the case of `COc1ccc2nc(/N=C(\N)NC(=O)Nc3ccccc3)nc(C)c2c1` it was “inactive”; in that of `COc1ccccc1C(=O)Nc1ccnn1C1CCN(Cc2cnn(C)c2)CC1`, “inactive”; in that of `CCC(=O)Nc1ccc2c(c1)nc(CCN1CCN(c3ccccn3)CC1)n2C`, “inactive”.
Still for that read-out and setting: the figure for `O=C(CSc1ccc(C(F)(F)F)cc1[N+](=O)[O-])NCCOc1ccccc1` is 13.1 µM (active).
With `CC(=O)Nc1ccc(Oc2ccc3c(c2)C(=O)NC3=O)cc1`, the Potency entry is “inactive”.
On to `Cc1ccccc1N1CC(C(=O)Nc2ccc(S(=O)(=O)N3CCCC3)cc2)CC1=O` (stereo not given), for which the Potency entry is “inactive”.
With `O=C(O)C1CCCN(S(=O)(=O)c2cccc3cccnc23)C1` (stereo not given), the Potency was 2.08 µM (active).
With `O=C(NCCS(=O)(=O)N1CCN(c2ccc(F)cc2)CC1)c1ccc2c(c1)OCO2`, the Potency result is “inactive”.
`c1ccc(CCC2=NCCn3cccc32)cc1`: the Potency was 14.7 µM (active).
For the compound `CCOc1ncccc1C(=O)NNC(=O)c1cccc(S(=O)(=O)Nc2ccccc2OC)c1`, the Potency result is “inactive”.
`Cc1ccc2c(c1)N(C(=O)CCC(=O)NCc1cccnc1)CCO2`: the Potency entry is “inactive”.
Turning to `COc1ccccc1CNS(=O)(=O)c1cc(C(=O)NCc2ccccn2)c(Cl)cc1Cl`, the Potency entry is “inactive”.
In the case of `Cc1csc(=O)n1CC(=O)OCC(=O)N(CC(C)C)c1c(N)n(Cc2ccccc2)c(=O)[nH]c1=O`, the Potency entry was “inactive”.
Regarding `CC1CC(C)CN(S(=O)(=O)c2ccc(C(=O)NN3CCOCC3)cc2)C1` (stereo not given), the Potency result was “inactive”.
On to `O=C(COC(=O)Cn1cnc2ccccc2c1=O)NCc1ccccc1Cl`, for which the Potency result is “inactive”.
For the compound `COc1cc(Nc2nc3ccc(Cl)cc3n3cnnc23)cc(OC)c1OC`, the Potency entry was “inactive”.
Same read-out and setting: the entry for `COc1cccc2cc(C(=O)N3CCN(C(=O)c4ccccc4)CC3)c(=O)oc12` is “inactive”; for `CCOc1ccccc1NC(=S)N1CCN(c2cccc(C)c2C)CC1` it is 1.65 µM (active).
With `CCOC(=O)NN1C(=O)c2ccccc2NC1c1ccccc1O` (stereo not given), the Potency was 14.7 µM (active).
Consider `COc1ccc(-c2cn3cccnc3n2)cc1`, for which the activity change, negative = inhibition was -27.3% [at 5.75 µM].
Take `Cc1ccc(C(=O)N/C(=C/c2cccs2)C(=O)NCC2CCCO2)cc1` (stereo not given): the Potency entry is “inactive”.
Same read-out and setting: the entry for `Cc1ccc(NC(=O)Cn2c(C)csc2=O)cc1` is “inactive”; for `COc1ccc(CC(=O)Nc2ccc3c(c2)CCC3)cc1S(=O)(=O)N1CCOCC1` it is “inactive”; for `CCOC(=O)Cn1c(CN(Cc2ccccc2)Cc2ccccc2)nc2c1c(=O)[nH]c(=O)n2C` it is 3.29 µM (active).
In the case of `O=C(CN1CCN(S(=O)(=O)c2cccc(Cl)c2)CC1)N1CCCCC1`, the Potency result was “inactive”.
Turning to `Cc1cccc(NC(=S)NCCc2ccc(Cl)cc2)c1C`, the Potency entry is “inactive”.
For the compound `O=C(c1cc(COc2c(F)cccc2F)on1)N1CCSCC1`, the Potency result is “inactive”.
On the same count and under the same terms, in the case of `COc1ccc(OCCCC(=O)NCCc2ccccc2)cc1` it was “inactive”; in that of `COc1ccc(OC)c(C(=O)NC(CC(N)=O)c2ccc(N3CCC(N4CCCCC4)CC3)c([N+](=O)[O-])c2)c1` (stereo not given), “inactive”; in that of `COc1ccc(N2CC(NS(=O)(=O)c3ccc4ccccc4c3)CC2=O)cc1` (stereo not given), “inactive”.
Regarding `Cc1ccc(NC(=O)C2CCCN(S(=O)(=O)c3c(C)noc3C)C2)c(C)c1` (stereo not given), the Potency entry was “inactive”.
Consider `Cc1ccc(-c2cc(C(=O)NN)n[nH]2)o1`, for which the Potency result was “inactive”.
In the case of `CCC1(CC)NC(=O)N(CC(=O)OCC(=O)c2cc(C)c(C)cc2C)C1=O`, the Potency entry was “inactive”.
Turning to `Cc1cc(-c2nnc(SCC(=O)Nc3ccc(S(N)(=O)=O)cc3)n2N)n[nH]1`, the Potency entry was “inactive”.
Still for that read-out and setting: in the case of `N#Cc1ccc(C(=O)OCC(=O)NC(=O)NC2CCCCC2)cc1` it was “inactive”; in that of `O=C(c1cccc(C(=O)N2CCN(c3ccc(F)cc3)CC2)c1)N1CCN(c2ccc(F)cc2)CC1`, 9.28 µM (active); in that of `O=C(c1ccccc1)c1ccc(C(=O)N2CCN(c3ccccc3)CC2)cc1`, “inactive”.
For `O=C(c1cc2cc(F)ccc2[nH]1)N1CCN(c2ccc(F)cc2)CC1`, the Potency entry is “inactive”.
